Laboratory results reported in PubChem BioAssay AID1117319 (Southern Research Institute, 2015).
Screen size: about 260,000 compounds; about 1,500 (0.58%) were called active. Another 5% or so got no clear call; they are omitted.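 How the source made its calls: active means inhibition above a set limit at one or more doses, reproduced on every date tested; inconclusive means results disagree between test dates, or hit never tested in dose response; inactive means the rest.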 These entries were drawn from the full list. Entries with a potency or affinity are not part of this list.

Each compound was assayed against Virion infectivity factor (Human immunodeficiency virus type 1 group M subtype B (isolate BH10)) + Virion infectivity factor (Human immunodeficiency virus type 1 group M subtype B (isolate BRU/LAI)) + Virion infectivity factor (Human immunodeficiency virus type 1 group M subtype B (isolate PCV12)) + Virion infectivity factor (Human immunodeficiency virus type 1 group M subtype B (isolate HXB2)) + DNA dC->dU-editing enzyme APOBEC-3G (Homo sapiens) (UniProt P69720+P69721+P69722+P69723+Q9HC16) (assay: inhibitors of Vif binding to APOBEC3G peptide, primary screen, biochemical, TR-FRET, GST-Vif 1-94, biotin-A3G peptide, dose response retest (AID 1117319;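 further: Vif residues 1-94 fused to GST binding biotinylated APOBEC3G peptide 110-148; 0% = full assay without inhibitor and 100% = GST in place of GST-Vif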)). Details: hits give high values.

inhibition, inactive:
CN(CCC#N)C(=O)CC(Cc1ccccc1)C1CCOC(C)(C)C1 (stereo not given) 28.5%
CCn1cnc2cc(NCc3ccncc3)ccc21 18.7%
CC(C)n1cnc2cc(NCc3ccccn3)ccc21 14.4%
CCCn1cnc2cc(NCc3ccccc3O)ccc21 -2.34%
CCCn1cnc2cc(NCc3ccc(Br)cc3)ccc21 -8.23%
CCNC(=S)NCCN1CCCCC1 -5.58%
Cc1cc(C)cc(NC(=O)Cn2cc3c(n2)CCCCC3)c1 0.97%
CC(=O)Nc1ccc(NC(=O)Cn2cc3c(n2)CCCC3)cc1 -2.34%
Cc1cc(C)c2c(N)c(-c3nc4ccccc4[nH]3)sc2n1 1.28%
O=C1CSC(=S)N1c1ccccc1 -4.55%
CCN(CC)c1ccc(N2C(=O)CSC2=S)cc1 -8.43%
Cc1ccc(S(=O)(=O)Nc2cccc(C(=O)N3CCCC3)c2)cc1F 3.33%
CC(C)c1cc(=O)oc2c3c4c(cc12)CCCN4CCC3 13.8%
O=c1oc2c3c4c(cc2c(C(F)(F)F)c1CCN1CCOCC1)CCCN4CCC3 16.6%
N/C(=N\OC(=O)CN1C(=O)c2ccccc2C1=O)c1ccc(Cl)cc1 -10.1%
COc1ccc(N2CCN(C(=O)COC(=O)c3oc4ccc(OC)cc4c3C)CC2)cc1 1.73%
COc1ccc(NC(=O)C(NC(C)=O)C(=O)NCc2ccccc2)cc1 (stereo not given) 2.8%
O=C(Nc1ccn(-c2ccccc2)n1)c1ccc(Cl)cc1 -12.3%
CC(=O)Nc1ccn(-c2ccccc2)n1 15.9%
COc1ccc(S(=O)(=O)N(CC(=O)NCc2ccco2)C2CCCCC2)cc1OC 24%
COC(=O)c1cc([N+](=O)[O-])c(C)c(C)n1 -2.89%
CCN1CCc2c(C#N)c(N3CCOCC3)nc(NCc3ccccc3)c2C1 13.6%
CCN1CCc2c(C#N)c(N3CCCCC3)nc(NCc3ccccc3)c2C1 25.2%
CCCc1c(C)[nH]c2ccccc2c1=O 6.62%
CC1=NN(c2ccc(Cl)c(C(=O)O)c2)C(=O)C1 29.9%
CC1=NN(c2cccc(C(=O)O)c2)C(=O)/C1=C\C=C/c1ccccc1 29.5%
CC1=NN(c2ccc(Cl)c(C(=O)O)c2)C(=O)/C1=C\c1ccc(-c2ccc(C(=O)O)cc2)o1 1.61%
CC1=NN(c2ccc(C)cc2)C(=O)/C1=C\C=C\c1ccccc1 -3.38%
O=C(CSc1nnc(CCCO)n1-c1ccccc1)Nc1nccs1 -0.69%
CCOc1cc(CNCCO)cc(Br)c1OCc1ccc(Cl)cc1 -0.39%
Nc1cc(=O)nc(SCC(=O)Nc2ccccc2Cl)n1-c1ccccc1 -1.2%
Cc1ncsc1CCSc1nc2ccccc2c(=O)n1C -1.02%
COc1cc(OC)cc(C(=O)Nc2cccnc2)c1 7.36%
COc1ccc(S(=O)CC(=O)Nc2ccccc2Cl)cc1 (stereo not given) -2.59%
CCN(CC)c1ccc(C=Nc2ccc(C#N)cc2)c(O)c1 -0.77%
CCN(CC)c1ccc(C=Nc2cc(C)cc(C)c2)c(O)c1 9.03%
CCN(CC)c1ccc(C=Nc2ccccc2C)c(O)c1 -5.2%
CCN(CC)c1ccc(C=Nc2ccccc2)c(O)c1 29.3%
COc1nnc(-c2ccc(C)c(S(=O)(=O)NC(C)C)c2)c2ccccc12 -9.93%
COc1ccc(C2=NC(CO)(CO)CO2)cc1 -8.98%
O=C(Nc1ccc(S(=O)(=O)N2CCCC2)cc1)c1cc(=O)c2ccccc2o1 -4.62%
CN(C)CC(=O)N1c2ccccc2Sc2ccc(Cl)cc21 3.03%
O=C(CN1CCCc2ccccc21)NCCc1ccc(Cl)cc1 32.1%
COc1ccc(CCNC(=O)CN2CCOc3ccccc32)cc1OC 2.79%
NC1=CC(=O)C(=O)c2ccccc21 6.05%
O=C1C=C(Nc2ccccc2)c2ccccc2C1=O 2.25%
COc1cc(NC(=O)CS(=O)(=O)c2ccccc2)cc(OC)c1OC -4.34%
COc1cc(-c2nnc(NC(=O)CS(=O)(=O)c3ccc(C)cc3)o2)cc(OC)c1OC -0.69%
O=[N+]([O-])c1cccnc1N1CCN(c2ccc(F)cc2)CC1 -1.42%
COCCCC1CCN(Cc2cn[nH]c2-c2cc(OC)c(OC)c(OC)c2)CC1 -14.3%
CSc1ccc(/C=N/Nc2ccc(Cl)c(C(=O)O)c2)cc1 14.3%
COC(=O)c1ccc(COc2ccccc2/C=N/Nc2cccc(C(=O)O)c2)cc1 9.8%
O=C(O)c1cccc(N/N=C/c2ccc(OC(F)(F)F)cc2)c1 0.25%
O=C(O)c1cccc(N/N=C/c2ccc(-c3ccccc3)cc2)c1 6.67%
CN(C)S(=O)(=O)N1CCc2ccccc21 28.1%
Cc1cc(OCCn2cnc3ccccc3c2=O)ccc1[N+](=O)[O-] 3.47%
CCc1ccc(S(=O)(=O)ON2C(=O)c3ccccc3C2=O)cc1 5.83%
CCc1ccc(S(=O)(=O)/N=C2\C=C(NS(=O)(=O)c3ccccc3)C(=O)c3ccccc32)cc1 16%
O=S(=O)(N=C1C=CC(=NS(=O)(=O)c2ccccc2)c2ccccc21)c1ccccc1 14.1%
COc1ccc(S(=O)(=O)/N=C2/C=CC(=O)C(C)=C2C)cc1 9.79%
Cc1ccc(CNC(=O)CSc2nc(N3CCCCC3)nc(N3CCCCC3)n2)cc1 4.78%
COc1ccc(Nc2nc(OC)nc(N3CCOCC3)n2)cc1 -3.38%
CC1=C(C(=O)OC2CCCCC2)C(c2cccs2)n2c(nc3ccccc32)N1 (stereo not given) -7.41%
CN1CCc2cc3c(c4c2[C@H]1[C@H](O)c1ccccc1-4)OCO3 9.65%
CN1CCc2ccccc2C1C1CCNCC1 (stereo not given) 25.2%
